High-throughput results as filed in PubChem BioAssay.
Rows were chosen to be rich in hits. Some 8% of all compounds tested hit in one or more screens of this group.
KB-3-1 cytotox – qHTS assay for MDR1-selective chemotherapeutics: Primary screen using the parental adenocarcinoma cell KB-3-1; KB-3-1 viability, CellTiter-Glo ATP luminescence, 72 h; Potency, µM (top dose mostly 46.1 µM), hits mostly cytotoxic; 400,000 tested, 1.4% active; also: % is scaled to controls: 0 for no effect and ±100 for the full control effect; nearly all actives have a fitted effect of over 60% in size
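72 h, 37 °C compound treatment of KB-3-1 parental cells; CellTiter-Glo added, 10 min, luminescence read. Data corrected against DMSO-only plates and normalized before curve fitting.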
HT1080-NT tox – qHTS for induction of synthetic lethality in tumor cells producing 2HG: qHTS for the HT-1080-NT fibrosarcoma cell line; AID 686970, 2013; HT-1080-NT fibrosarcoma viability, CellTiter-Glo ATP luminescence, 48 h; 360,000 tested, 1.6% active; Potency, µM (series often up to 46.1 µM), for the others: top-dose activity, negative = less viability, most hits filed as cytotoxic;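 also: NT is the 2HG producing partner of a matched IDH1 knockdown line; 0% = DMSO-treated cells and -100% = media-only wells without cells; nearly all actives have a fitted effect of over 55% in size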
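HT-1080-NT; 750 cells/well; 5% FBS RPMI; 48 h compound, 37 degrees C; CellTiter-Glo luminescence; curve fitting and curve-class assignment.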
SW480 rerep – A quantitative high throughput screen for small molecules that induce DNA re-replication in SW480 colon adenocarcinoma cells. AID 624297, 2012. Potency, µM (highest dose often 46.1 µM), inactives show top-dose re-replication activation, usual class: activators. SW480 DNA re-replication, Hoechst DNA content imaging, 48 h. 340,000 tested, 1.8% active; also: % of control where 0% means no effect; nearly all actives have a fitted effect of over 55% in size
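First, 250 cells per well were seeded. Next, compound or vehicle (23 nL) was pinned in, plates sat 48 hr at 37 C. Finally Hoechst was added for 40 min before fluorescence scanning.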
HT1080 IDH1KD tx – qHTS for induction of synthetic lethality in tumor cells producing 2HG: qHTS for the HT-1080-IDH1KD cell line; 360,000 tested, 2% active; Potency, µM (doses to about 46.1 µM), inactives show top-dose activity, negative = toxicity, usual class: cytotoxic; HT-1080 IDH1 knockdown viability, ATP luminescence, 48 h; AID 686971, 2013;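 also: 0% = DMSO wells and -100% = cell-free medium wells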
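Assay cells: HT-1080 with IDH1 knockdown, 750 per well, RPMI/5% FBS. Exposure: 48 h at 37 °C following 2 h pre-incubation. Read: CellTiter-Glo luminescence; fitted concentration-response, curve class assigned.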
KB-V1 MDR tox – qHTS assay for MDR1-selective chemotherapeutics: Primary screen using the drug-selected MDR subline cells KB-V1; KB-V1 MDR cells viability, CellTiter-Glo, 72 h; Potency, µM (doses to about 46.1 µM), hits mostly cytotoxic; 400,000 tested, 3.4% active; AID 1347076, 2019; also: % is scaled to controls: 0 for no effect and ±100 for the full control effect; nearly all actives have a fitted effect of over 60% in size
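Readout: CellTiter-Glo luminescence, 10 min after addition. Cells: KB-V1 MDR subline, 72 h at 37 degrees C with compound. Analysis: corrected, normalized data fitted to concentration-effect curves.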
MCF10A rerep – A quantitative high throughput screen for small molecules that induce DNA re-replication in MCF 10a normal breast cells; MCF 10A DNA re-replication, Hoechst nuclear intensity, 48 h; Potency, µM (highest dose often 46.1 µM), for the others: at the top dose activity, positive = re-replication, hits mostly activators; 350,000 tested, 2.9% active; AID 624296, 2012; also: % of control where 0% means no effect; nearly all actives have a fitted effect of over 50% in size
Active calls of the source: *; [ ] = dose if it differs, or a comment. Calls follow the shape of the dose curve; as a rule, active = well fitted curve in the direction sought with a large enough effect; inconclusive = small, poorly fitted or top-dose-only effect, or another doubt; inactive = no such curve, though single readings can be large; an effect the other way counts as inactive or inconclusive. Potency is read from the fitted curve at half-maximal effect.

`CS(=O)(=O)Nc1ccc(C(=O)N2CCc3ccccc3C2)cc1` gave KB-3-1 cytotox inactive, HT1080-NT tox 1.7%, SW480 rerep -29.2%, HT1080 IDH1KD tx 13.6%, KB-V1 MDR tox inactive and MCF10A rerep -4.7%.
Screening O=C(N/N=C(\Cc1ncc[nH]1)c1ccccc1)c1ccncc1 returned KB-3-1 cytotox inconclusive, HT1080-NT tox -27.0%, SW480 rerep inconclusive, HT1080 IDH1KD tx 4.11µM*, KB-V1 MDR tox inactive and MCF10A rerep inconclusive.
Screening O=C(CSc1nnc(CNC(=O)c2ccccc2F)o1)NCc1ccco1 returned KB-3-1 cytotox inactive, HT1080-NT tox 0.1%, SW480 rerep inconclusive, HT1080 IDH1KD tx 8.9%, KB-V1 MDR tox inactive and MCF10A rerep -2.2%.
For c1ccc2c(c1)CC(CN1CCNCC1)O2 (stereo not drawn) the results were KB-3-1 cytotox inactive, HT1080-NT tox -1.6%, SW480 rerep -1.9%, HT1080 IDH1KD tx -6.3%, KB-V1 MDR tox inactive and MCF10A rerep -11.5%.
COc1cc(NS(=O)(=O)c2ccc(C)cc2)c2ncccc2c1 was read as KB-3-1 cytotox 9.2µM*, HT1080-NT tox -29.8%, SW480 rerep 3.66µM*, HT1080 IDH1KD tx inconclusive, KB-V1 MDR tox inconclusive and MCF10A rerep 23.6%.
Screening COc1cccc(NC(=O)CN(C)C(=O)c2cccnc2Nc2cccc(C(F)(F)F)c2)c1 returned KB-3-1 cytotox inconclusive, HT1080-NT tox inconclusive, SW480 rerep inconclusive, HT1080 IDH1KD tx 16.4µM*, KB-V1 MDR tox inconclusive and MCF10A rerep 20.6µM*.
`COc1cc(/C=C/c2nc3ccccc3c(=O)[nH]2)cc(OC)c1OC` gave KB-3-1 cytotox 2.91µM*, HT1080-NT tox inconclusive, SW480 rerep 3.26µM*, HT1080 IDH1KD tx inconclusive, KB-V1 MDR tox inactive and MCF10A rerep 18.4µM*.
O=C(CSc1nc2nc(-c3cccs3)cc(C(F)(F)F)c2c(=O)[nH]1)C(F)(F)F was read as KB-3-1 cytotox inconclusive, HT1080-NT tox inconclusive, SW480 rerep -0.9%, HT1080 IDH1KD tx inconclusive, KB-V1 MDR tox inconclusive and MCF10A rerep -2.0%.
`CCn1c2ccccc2c2cc(NC(C)=O)ccc21` gave KB-3-1 cytotox inactive, HT1080-NT tox 2.0%, SW480 rerep -0.5%, HT1080 IDH1KD tx -3.8%, KB-V1 MDR tox inconclusive and MCF10A rerep -2.0%.
Screening Cc1ccc(Sc2c(CO)c(-c3ccccc3)nn2C)cc1 returned KB-3-1 cytotox inconclusive, HT1080-NT tox 0.731µM*, SW480 rerep 0.82µM*, HT1080 IDH1KD tx 1.16µM*, KB-V1 MDR tox inconclusive and MCF10A rerep 1.03µM*.
For COC1=CC(=O)c2ccccc2C1=O the results were KB-3-1 cytotox 16.4µM*, HT1080-NT tox 11.6µM*, SW480 rerep inconclusive, HT1080 IDH1KD tx 5.17µM*, KB-V1 MDR tox inconclusive and MCF10A rerep 18.4µM*.
For CC(O)(CS(=O)(=O)Cc1ccccc1)C(=O)Nc1cccc(C(F)(F)F)c1 (stereo not drawn) the results were KB-3-1 cytotox inactive, HT1080-NT tox 24.1%, SW480 rerep -19.9%, HT1080 IDH1KD tx inconclusive, KB-V1 MDR tox 14.6µM* and MCF10A rerep 17.7%.
Cc1ccc(/C=C/c2ccc(N(C)C)cc2)[n+](C)c1 was read as KB-3-1 cytotox 2.06µM*, HT1080-NT tox -29.5%, SW480 rerep -2.5%, HT1080 IDH1KD tx inconclusive, KB-V1 MDR tox inactive and MCF10A rerep -11.0%.
`COc1cccc(C(=O)CSc2nnc(COc3cccc4cccnc34)o2)c1` gave KB-3-1 cytotox inactive, HT1080-NT tox inconclusive, SW480 rerep 5.17µM*, HT1080 IDH1KD tx inconclusive, KB-V1 MDR tox inactive and MCF10A rerep 6.51µM*.
COc1cc(/C=C/C(=O)OCC(=O)Nc2ccc(Cl)cn2)ccc1O was read as KB-3-1 cytotox inactive, HT1080-NT tox 2.4%, SW480 rerep -4.6%, HT1080 IDH1KD tx -9.1%, KB-V1 MDR tox inactive and MCF10A rerep 9.1%.
COC(=O)c1ccc(NC(=S)NCCc2ccc(OC)cc2)cc1 was read as KB-3-1 cytotox inconclusive, HT1080-NT tox -7.2%, SW480 rerep 2.4%, HT1080 IDH1KD tx -7.7%, KB-V1 MDR tox inactive and MCF10A rerep 20.0%.
For CCSc1nc(-c2ccccc2)c(C#N)c(=O)[nH]1 the results were KB-3-1 cytotox inactive, HT1080-NT tox -8.7%, SW480 rerep 19.7%, HT1080 IDH1KD tx -2.1%[9.24 µM], KB-V1 MDR tox inactive and MCF10A rerep 7.31µM*.
For N#C/C(=C\c1c(Cl)cccc1Cl)c1nc2ccccc2o1 the results were KB-3-1 cytotox inactive, HT1080-NT tox -7.9%, SW480 rerep 29.5%, HT1080 IDH1KD tx inconclusive, KB-V1 MDR tox inactive and MCF10A rerep inconclusive.
For CCCC1=Nc2cc(C(=O)NCCc3ccccc3)ccc2Sc2ccc(C)cc21 the results were KB-3-1 cytotox 7.31µM* and KB-V1 MDR tox inconclusive.
CCOC(=O)c1sc(NC(=O)CNCc2cccnc2)c(C(=O)OCC)c1C was read as KB-3-1 cytotox inactive, HT1080-NT tox 10.6%, SW480 rerep -0.5%, HT1080 IDH1KD tx -1.7%, KB-V1 MDR tox inconclusive and MCF10A rerep 2.8%.
For COc1ccc(SCCN2CC[C@@H](C(C)(C)C)CCC2=O)cc1 the results were KB-3-1 cytotox inactive, HT1080-NT tox -0.3%, SW480 rerep -4.0%, HT1080 IDH1KD tx -4.0%, KB-V1 MDR tox inconclusive and MCF10A rerep 9.2µM*.
COCCNC(=O)C(c1ccc(C)o1)N(CCOC)C(=O)Cn1nnc2ccccc21 (stereo not drawn) was read as KB-3-1 cytotox inactive, HT1080-NT tox 6.7%, SW480 rerep 4.2%, HT1080 IDH1KD tx 5.3%, KB-V1 MDR tox inactive and MCF10A rerep 1.4%.
